# Assay results from PubChem BioAssay AID2156 (Johns Hopkins Ion Channel Center, 2009).
# The whole screen tested about 310,000 compounds, of which about 3,400 (1.1%) were called active. The sample as a whole holds a higher share of actives than the screen did. A number with no mark means an inactive call.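 Rule for the calls: active = fluorescence ratio B-score at most minus 3 library SDs, with starting brightness B-score within 2 library SDs (cut at about -5.5 in these data); inactive = the rest, inconclusive results apart.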
# Target: Potassium voltage-gated channel subfamily KQT member 2 (Rattus norvegicus) (UniProt O88943)
# Sequence (O88943 whole entry, looked up): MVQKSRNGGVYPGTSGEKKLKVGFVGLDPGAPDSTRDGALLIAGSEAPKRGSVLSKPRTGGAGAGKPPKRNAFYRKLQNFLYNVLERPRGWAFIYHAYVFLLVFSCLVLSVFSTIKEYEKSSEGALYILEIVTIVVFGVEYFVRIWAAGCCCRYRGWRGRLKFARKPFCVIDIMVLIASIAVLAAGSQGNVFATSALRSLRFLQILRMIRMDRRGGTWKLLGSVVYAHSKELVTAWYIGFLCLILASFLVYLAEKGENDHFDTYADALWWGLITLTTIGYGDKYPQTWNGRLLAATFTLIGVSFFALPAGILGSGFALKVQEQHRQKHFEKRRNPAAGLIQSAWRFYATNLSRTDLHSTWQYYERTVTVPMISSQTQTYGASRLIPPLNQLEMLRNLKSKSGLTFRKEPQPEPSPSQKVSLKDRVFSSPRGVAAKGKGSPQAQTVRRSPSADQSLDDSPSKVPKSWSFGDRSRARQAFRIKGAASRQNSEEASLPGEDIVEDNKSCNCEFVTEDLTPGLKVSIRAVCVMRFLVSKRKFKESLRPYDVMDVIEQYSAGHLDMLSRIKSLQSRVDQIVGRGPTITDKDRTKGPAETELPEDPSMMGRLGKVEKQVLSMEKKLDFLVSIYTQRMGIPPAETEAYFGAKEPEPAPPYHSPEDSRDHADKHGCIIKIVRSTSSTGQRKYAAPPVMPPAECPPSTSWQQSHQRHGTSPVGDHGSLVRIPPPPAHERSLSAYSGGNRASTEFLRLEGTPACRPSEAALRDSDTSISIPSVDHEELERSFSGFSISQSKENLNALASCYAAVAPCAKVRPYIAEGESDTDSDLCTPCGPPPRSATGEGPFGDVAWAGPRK
# Test: KCNQ2 channel blockers in CHO-K1 cells – cell-based, FluxOR thallium flux, B-score, primary screen (AID 2156)
# Conditions: 20 min, at 10 µM; stronger effect = lower value
row,SMILES,B-score
1,C=CCOC(=O)C1=C(C)NC(SCC(=O)OCC)=C(C#N)C1c1ccc(C)cc1 (stereo not given),-6.37 (active)
2,Cc1ccc(N2C(=O)C3CC3C2=O)cc1 (stereo not given),inactive
3,CCOC(=O)N1CCN(C(=O)COc2ccc3oc4c(c3c2)CCCC4)CC1,inactive
4,CC1(C)O[C@@H]2CC3C4C[C@H](F)C5=CC(=O)C=CC5(C)C4C(O)CC3(C)[C@]2(C(=O)CO)O1 (stereo not given in full),inactive
5,CC(C)N(C(=O)CSc1nc(COc2ccccc2)nc2ccccc12)C(C)C,-7.53 (active)
6,CCOC(=O)C(Cc1ccc(N)cc1)N1C(=O)c2ccccc2C1=O (stereo not given),inactive
7,CCOc1ccccc1-c1cc(C(=O)N2CCOCC2)c2ccccc2n1,inactive
8,Cc1cc(NC(=O)C(C)SCC(=O)Nc2ccccc2N2CCCCC2)no1 (stereo not given),inactive
9,O=S(=O)(Nc1ccc(-c2ccc(N3CCOCC3)nn2)cc1)c1cc(Cl)ccc1Cl,-0.08
10,CCCCN(C(=O)c1ccc(C)o1)c1c(N)n(CCCC)c(=O)[nH]c1=O,inactive
11,CCc1ccc(C(=O)NC(=S)Nc2ccccc2N2CCOCC2)cc1,-5.43
12,O=C(O/N=C(/c1ccccc1)c1ccncc1)c1ccccc1[N+](=O)[O-],-1.04
13,Cn1cccc1C(=O)NNC(=O)COc1ccc(Br)cc1,-0.05
14,CCOC(=O)C1=C(C)Nc2sc(C(=O)c3ccc(Br)cc3)c(N)c2C1c1ccc(C(=O)OC)cc1 (stereo not given),-6.56 (active)
15,O=C1c2cccc(OCC(=O)N3N=C(c4cccs4)CC3c3ccc(F)cc3)c2CCN1Cc1ccccc1 (stereo not given),-5.75 (active)
16,COc1ccc(NC(=O)CN(C)C(=O)CC2CCCCC2)cc1,-0.05
17,COc1ccc(C2CC(c3cccs3)=NN2C(=O)COC(=O)c2cc3ccccc3cc2O)cc1OC (stereo not given),inactive
18,Cc1ccnc(NC(=O)CCC(=O)N(CC(=O)NCc2ccccc2)Cc2ccco2)c1,-0.05
19,CC(C)c1ccccc1OCC(O)CN(CC(O)COc1cccc2ccccc12)C(C)C (stereo not given),-6.3 (active)
20,O=C(CN1CCN(c2ccc(O)cc2)CC1)NC1CCCc2ccccc21 (stereo not given),-0.25
21,N#Cc1c(NC(=O)CCCN2C(=O)c3ccccc3C2=O)oc(-c2ccccc2)c1-c1ccccc1,-1.14
22,CC[C@@]12C(=O)N(c3ccccc3)C(=O)N1[C@H](c1ccc(Br)cc1)[C@@H]1C(=O)N(C(C)(C)C)C(=O)[C@@H]12,inactive
23,O=C(COC(=O)c1cccc(Cl)c1)Nc1ccc2[nH]c(=O)[nH]c2c1,inactive
24,COCCNC(=O)COc1ccc(N(C)S(=O)(=O)c2ccc3ccccc3c2)cc1,inactive

row,SMILES,B-score
1,Cc1ncc(CO)c(/C=N/NC(=O)c2cccc(S(=O)(=O)N3CCCC3)c2)c1O,-2.49
2,O=C(NCC1CCCO1)c1cc2c([nH]c3ccccc32)c(-c2ccc(F)cc2)n1 (stereo not given),-8.97 (active)
3,COc1ccccc1NC(=O)C(C)OC(=O)c1ccc(-n2cnnn2)cc1 (stereo not given),inactive
4,Cc1ccc(Cc2nnc(SCC(=O)Nc3ccc(C)cc3C)[nH]c2=O)cc1,inactive
5,COc1ccccc1NC(=O)CSc1nnc(C)n1CC1CCCO1 (stereo not given),inactive
6,COc1ccccc1CNC(=O)COn1nnc2ccc(S(=O)(=O)N3CCOCC3)cc21,inactive
7,O=C(NCC(c1ccco1)N1CCc2ccccc2C1)c1ccccc1Cl (stereo not given),-1.22
8,CCOC(=O)C1CCN(C(c2cc3cc(C)cc(C)c3[nH]c2=O)c2nnnn2C2CCCCC2)CC1 (stereo not given),-1.94
9,CCOC(=O)CSc1nc2c(c(=O)n(C)c(=O)n2C)n1Cc1ccccc1F,inactive
10,CN(Cc1c(F)cccc1Cl)C(=O)CNC(=O)c1ccc2c(c1)OCO2,-1.89
11,Cc1ccc(S(=O)(=O)Oc2ccc(/C=N/NC(=O)c3ccncc3)cc2)cc1,-0.5
12,O=C(Nc1ccccc1[N+](=O)[O-])C1C(c2ccccc2)=C1c1ccccc1,-5.88 (active)
13,CCC1(c2ccccc2)NC(=O)N(CC(=O)c2ccc3c(c2)OCO3)C1=O (stereo not given),inactive
14,CC(=O)Nc1ccc(Nc2c3ccccc3nc3ccccc23)cc1,inactive
15,Cc1ccccc1N1CCN(CC(=O)NCc2ccc(Cl)cc2)CC1,-8.15 (active)
16,CCCCn1c(N)c(N(CCOC)C(=O)CSCC(=O)Nc2cccc(C)c2)c(=O)[nH]c1=O,inactive
17,O=C(Nc1cn(-c2ccccc2)nc1-c1ccccc1)c1ccccc1,-2.94
18,COc1ccc(NS(=O)(=O)c2ccc(C)c(C(=O)N(C)Cc3ccc(OC)cc3OC)c2)cc1,inactive
19,COc1ccc(-c2csc3ncnc(N4CCN(S(=O)(=O)c5cccc(F)c5)CC4)c23)cc1,-2.13
20,CC(C)Nc1nnc(SCC(=O)/C=C2\N(C)c3ccccc3C2(C)C)s1,inactive
21,CC(Oc1ccc(Br)cc1)C(=O)NCC(c1ccco1)N1CCCCC1 (stereo not given),-2.11
22,CCN(CC)c1ccc(NC(=O)c2ccc(=O)[nH]c2)cc1S(=O)(=O)Nc1ccc(OC)cc1,-0.01
23,CN1/C(=C\C(=O)c2oc3ccccc3c2N)C(C)(C)c2ccccc21,-0.16
24,Cc1cc(NC(=O)CSC2=NS(=O)(=O)c3cc(Cl)ccc3N2)no1,-0.31

row,SMILES,B-score
1,CCN(CC)S(=O)(=O)c1ccc(N2CCOCC2)c(C(=O)O)c1,inactive
2,O=C(Nc1cccc(Cl)c1N1CCOCC1)c1ccc2c(c1)OCCO2,-6.48 (active)
3,Cc1cc(C(=O)NC2CCCc3c2cnn3-c2cccc(C)c2C)c(C)o1 (stereo not given),-2.79
4,CCCOc1ccc(C2c3c(oc4cc(C)c(C)cc4c3=O)C(=O)N2CCCN2CCOCC2)cc1 (stereo not given),-0.39
5,COc1cccc(CNc2nc3nc4c(c(=O)n3[nH]2)CCC4)c1,inactive
6,CCN(CC)S(=O)(=O)c1ccc(N2CCOCC2)c(NC(=O)C2COc3ccccc3O2)c1 (stereo not given),-6.56 (active)
7,Cc1ccc(NC(=O)CSc2nnc(COc3ccccc3C)o2)cc1,inactive
8,CC(=O)c1c(-c2ccccc2)c2ccccc2[nH]c1=O,-0.37
9,CC1(C)Cc2ccccc2/C(=C/C(=O)c2ccccc2)N1,-5.67 (active)
10,Cc1ccc(CNS(=O)(=O)CCNC(=O)c2ccccc2)cc1,inactive
11,C=CCNC(=O)CSc1nc2scc(-c3ccco3)c2c(=O)n1CC=C,-1
12,O=C(c1cc2cc(F)ccc2[nH]1)N1CCN(c2ccc(F)cc2)CC1,inactive
13,Cc1cc2nc3n(c2cc1C)CC1CC(C(=O)NCCC(C)C)N(C)C31 (stereo not given),inactive
14,c1ccc2c(CSCc3nc4ccccc4[nH]3)cccc2c1,-4.3
15,Cc1cccc(N2CCN(C(c3ccc(N(C)C)cc3)c3nnnn3C(C)(C)C)CC2)c1C (stereo not given),-6.02 (active)
16,CC(C)OCCCNc1ncnc2c1[nH]c1ccc(F)cc12,-0.41
17,COc1ccc(NS(=O)(=O)c2ccc(C)c(C(=O)NNC(=O)c3csc(N4CCOCC4)n3)c2)cc1,-0.78
18,Cc1cc(C)n2nc(C(=O)OC(C)C(=O)c3cc(C)c(C)cc3C)nc2n1 (stereo not given),inactive
19,COc1ccc(CCNC(=O)C(=O)NCC2CCCN2S(=O)(=O)c2cccs2)cc1OC (stereo not given),inactive
20,Fc1cccc(Cl)c1CSc1ccc(-c2ccco2)nn1,-0.68
21,COc1ccc(-c2[nH]nc(-c3ccccc3)c2-c2nc3ccccc3[nH]2)cc1,-7.31 (active)
22,Cc1ccc(OCC(=O)NC(C)c2ccccc2)cc1C (stereo not given),-1.87
23,COc1ccc(OC)c(/C(C)=N\NC(=O)c2cc3cc(Cl)ccc3n2C)c1,-8.07 (active)
24,Cc1c(CN2CC[C@@H](N3CCN(c4ccccn4)CC3)[C@H](O)C2)[nH]c2ccc(F)cc12,-0.01

row,SMILES,B-score
1,COc1ccc(C(=O)NC2CCCc3c2cnn3-c2cccc(C)c2C)c(OC)n1 (stereo not given),-6.25 (active)
2,CCN1C(=O)[C@H]2[C@@H](c3ccc(C)cc3)N3C(=O)N(c4cccc(Br)c4)C(=O)[C@@]3(CC)[C@H]2C1=O,-0.8
3,O=S(=O)(Nc1cccc(-c2ccc(N3CCOCC3)nn2)c1)c1ccc(Cl)c(Cl)c1,inactive
4,COc1ccc(C(CNC(=O)COc2ccccc2OC)N2CCCCC2)cc1 (stereo not given),inactive
5,Cc1cc(CNC(=O)c2cccc([N+](=O)[O-])c2)c2ccccc2n1,inactive
6,CC1=C(C(=O)Nc2ccccc2)C(c2cccs2)C(C#N)=C(SCC#N)N1 (stereo not given),-6.59 (active)
7,CN(C)Cc1ccccc1C1(O)c2ccccc2CSc2ccccc21 (stereo not given),-7.67 (active)
8,CC(OC(=O)CNC(=O)c1cccc(F)c1)C(=O)NC1CCCCC1C (stereo not given),inactive
9,C=CCOc1ccc(/C=C/C(=O)OCC(=O)NC(C)c2ccc(F)cc2)cc1 (stereo not given),inactive
10,CN(Cc1ccccc1)C(=O)CCc1ccccc1,-0.03
11,Cc1ccc(NC(=O)CSCC(=O)Nc2sccc2C#N)cc1,-0.08
12,Cc1ccc2nc(SCC(=O)Nc3cccc4ccccc34)nc(=O)n2c1,-0.48
13,CCN1C(=O)/C(=c2\s/c(=C3\Sc4ccccc4N3C)c(=O)n2C)N(C)C1=S,inactive
14,COc1ccccc1C(=O)NC(=O)COC(=O)C1CC1,inactive
15,O=C1c2oc3ccc(Br)cc3c(=O)c2C(c2cccc(F)c2)N1CCO (stereo not given),-4.46
16,O=C(NCC1CCCO1)c1cc(-c2ccccc2)nc2ccccc12 (stereo not given),inactive
17,O=C(CN1CCN(c2ccc(Cl)cc2)CC1)NCc1cccs1,-0.84
18,CCCc1nc(SCC(=O)Nc2ccc(S(=O)(=O)N(C)C)cc2)c2ccccc2n1,inactive
19,COc1cc(C(=O)Nc2oc(-c3ccccc3)c(-c3ccccc3)c2C#N)cc(OC)c1OC,-6.31 (active)
20,C=CCOC(=O)C1=C(C)NC(C)=C(C(=O)OCC=C)C1c1cccs1,-2.85
21,O=C(COC(=O)c1ccccc1)Nc1ccccc1Sc1ccccc1,-0.64
22,CCCn1c(SCC(=O)Nc2cccc(C(=O)OCC)c2)nnc1-c1ccoc1C,-0.31
23,Cc1ccc(CN2CCN(c3ccccc3Cl)CC2)o1,-0.4
